Most compounds without a hit are left out; they make up all but 11% or so of the library.
HPGD inh: qHTS Assay for Inhibitors of HPGD (15-Hydroxyprostaglandin Dehydrogenase); AID 894, 2007; 150,000 tested, 4.3% active; Potency, µM, for inactives: at the top dose activity change, negative = inhibition, hits mostly inhibitors; purified HPGD, NADH fluorescence kinetic, PGE2 substrate; note: potency is the fitted concentration of half-maximal effect
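NADH formation kinetics: reaction with 30 uM PGE2 and 1 mM NAD+ (final), 20 nM enzyme, Tris-HCl pH 8 with Tween 20, after 15 min compound preincubation at room temperature. Fluorescence change, last versus first of five reads.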
PNC inhibitor: High Content Assay for Compounds that inhibit the Assembly of the Perinucleolar Compartment | PC3M PTB-GFP, PNC prevalence imaging, 16 h; active compounds read low | activity change (PNC), negative = inhibition, % at 10 µM | 140,000 tested, 3.1% active;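 active = readout at or below -70, meaning at least 70% loss of cells showing the perinucleolar compartment, a nuclear body marking cancer cells; inconclusive = readout between -30 and a set limit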;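 note: plate controls were DMSO wells for no effect and camptothecin positive control wells for full effect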
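PC3M cells stably expressing PTB-GFP, 750–1000 cells/well, treated 16 h at 37 °C with compound (23 nl of library stock), in duplicate. After paraformaldehyde fixation and Hoechst stain, imaged at 20x; PNC prevalence scored by image analysis.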
ALDH1A1 inh: qHTS Assay for Inhibitors of Aldehyde Dehydrogenase 1 (ALDH1A1); Aldehyde dehydrogenase 1A1 (Homo sapiens), P00352; Purified ALDH1A1, NADH fluorescence, propionaldehyde substrate; Potency, µM (highest dose often 75.3 µM), for inactives: at the highest dose activity, negative = inhibition, usual class: inhibitors; 220,000 tested, 7.3% active; AID 1030, 2008;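 note: potency is the fitted concentration of half-maximal effect; plate controls were no enzyme wells and a reference inhibitor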
Target sequence (P00352 whole entry, looked up): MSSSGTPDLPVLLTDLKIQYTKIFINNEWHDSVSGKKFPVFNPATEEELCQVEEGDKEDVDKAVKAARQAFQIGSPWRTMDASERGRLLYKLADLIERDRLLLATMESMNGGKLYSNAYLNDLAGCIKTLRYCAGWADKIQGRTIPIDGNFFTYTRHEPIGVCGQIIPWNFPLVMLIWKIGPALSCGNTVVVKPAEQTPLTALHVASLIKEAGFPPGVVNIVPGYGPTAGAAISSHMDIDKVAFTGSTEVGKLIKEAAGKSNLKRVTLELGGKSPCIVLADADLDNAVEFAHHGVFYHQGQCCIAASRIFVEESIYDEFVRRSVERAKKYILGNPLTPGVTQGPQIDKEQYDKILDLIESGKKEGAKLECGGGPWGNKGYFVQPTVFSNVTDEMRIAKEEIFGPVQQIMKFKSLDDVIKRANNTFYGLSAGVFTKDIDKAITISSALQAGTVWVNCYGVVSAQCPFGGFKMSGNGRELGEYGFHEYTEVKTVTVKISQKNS
The depositor's hits bear a star; ? = inconclusive; . = no result given; [ ] = another dose, or the depositor's remark. Unless noted, calls come from the whole dose curve; as a rule, active = well fitted inhibition curve with a large enough effect (not every such curve was filed as active); inconclusive = small, poorly fitted or top-dose-only effect, or another doubt; inactive = no such curve, though single readings can be large or run the other way. Unless noted, % is set by controls: 0 for no effect and ±100 for the full control effect.

SMILES | HPGD inh | PNC inhibitor | ALDH1A1 inh
O=C(C1=C(O)C(=O)N(c2ncccn2)C1c1cccc(Cl)c1)c1ccco1 (stereo unspecified) | -13% | 21 | 18µM*
CCC(=O)Nc1ccccc1C(=O)C(=O)Nc1ccccc1 | -9% | 42 | ?
CCOC(=O)c1c(NC(=O)C2=C(C)NC(=S)NC2c2ccc(CC)cc2)sc(C)c1C (stereo unspecified) | ? | -5 | 28µM*
O=C(O)C12C[C@H]3C[C@@H](C1)CC(n1ncc(N4CCN(c5ccccc5)CC4)c(Cl)c1=O)(C3)C2 | -16% | 5 | 1.3µM*
CCN(CC)CC(O)COc1ccccc1C(=O)CCc1ccccc1 (stereo unspecified) | . | -86* | 5%
COC(=O)c1ccc(-n2nnnc2SCc2nn[nH]n2)cc1 | -28% | ? | 8%
CCCc1nnc(NC(=O)Cn2c(=O)oc3ccccc32)s1 | 28µM* | 22 | 10µM*
Cc1ccccc1C(=O)NC(NCC1CCCO1)C(Cl)(Cl)Cl (stereo unspecified) | -9% | -19 | 2%
O=C(CCCOc1ccc(Cl)cc1)N1CCOCC1 | -19% | 10 | 3%
COc1ccc(CCN2C(=O)C(O)=C(C(=O)c3ccco3)C2c2cccs2)cc1OC (stereo unspecified) | -18% | -11 | 7.9µM*
COc1ccc2c(C)cc(Sc3nnnn3-c3ccccc3)nc2c1 | -13% | -17 | ?
CCOC(=O)c1cc([N+](=O)[O-])sc1N | . | . | -4%
O=C(OCc1cc2ccccc2[nH]c1=O)c1ccco1 | -21% | ? | ?
CCOCCOCN(C#N)c1nc(OC)nc(N(C)C)n1 | -8% | ? | -4%
Cc1nc2ccccc2c(=O)n1/N=C/c1ccc([N+](=O)[O-])o1 | . | . | 19µM*
COCCNC(=O)CSCc1c(F)cccc1Cl | 22µM* | 42 | 11%
O=S(=O)(NCc1cn2ccccc2n1)c1cc(F)ccc1F | -11% | -100* | -4%
O=C(O)c1cc(N=Cc2ccccc2O)cc(C(=O)O)c1 | -24% | . | -16%[13.5 µM]
Cc1cc2c(c(SCC(=O)NCc3ccccc3Cl)n1)C(=O)OC2 | . | . | -4%
COc1cc(C2C(C(=O)c3ccco3)=C(O)C(=O)N2CCc2ccccc2)ccc1O (stereo unspecified) | -12% | ? | 6%
O=C1COc2ccc(OCc3ccc(F)cc3)cc21 | -12% | 12 | -2%
O=C(C[n+]1ccccc1)Nc1ccc(Oc2ccccc2)cc1 | . | . | 1%
COC(=O)c1ccc2nc(NC(=O)C(C)(C)C)sc2c1 | . | . | -3%
O=[N+]([O-])/C(C(Cl)=C(Cl)Cl)=C(\Nc1ccc(F)cc1)n1cncn1 | 28µM* | 0 | 13µM*
COc1ccc(Cn2c(-c3ccc(OC)cc3)nc3c(c(=O)c4ccccc4n3C)c2=O)cc1 | -3% | -8 | 0.28µM*
SMILES | HPGD inh | PNC inhibitor | ALDH1A1 inh
CCCCCCNC(=O)n1cc(F)c(=O)[nH]c1=O | 0% | . | 9%
Cc1ccc(C(=O)CSc2ccccn2)cc1 | ? | 14 | ?
Cc1noc(NS(=O)(=O)c2ccc(NC(=O)CSc3nnc4c(n3)[nH]c3ccccc34)cc2)c1C | -18% | 43 | 9%
N#CC1=C(SCC(=O)c2ccc(Cl)cc2)NC2=C(C(=O)CCC2)C1c1ccco1 (stereo unspecified) | -20% | ? | 28µM*
Cc1ccc(-n2c(C)cc(/C=N/Nc3ccc([N+](=O)[O-])cn3)c2C)cc1 | -5% | 14 | 10µM*
CC(=O)NS(=O)(=O)c1cccnc1Nc1cccc(Cl)c1 | -8% | 14 | ?
O=C(NCc1ccccc1)C1(c2cccc(F)c2)CCCC1 | . | . | 6%
CC(C)(CNC(=O)COc1ccccc1Cc1ccccc1)N1CCOCC1 | . | . | 12%
O=C1c2cccc(OCC(=O)N3CCCc4ccccc43)c2CCN1Cc1ccc(F)cc1 | -13% | 10 | ?
CNc1oc(C)nc1S(=O)(=O)c1ccc(C)cc1 | -7% | -3 | ?
CCc1nnc2sc(-c3cc(-c4ccccc4)nc4ccccc34)nn12 | -27% | -11 | -11%
CCCNC(=S)N(Cc1ccccc1)Cc1nc2ccccc2c(=O)[nH]1 | -20% | 5 | ?
COCc1cc(=O)[nH]c(SCC(=O)c2ccccc2)n1 | . | . | -4%
C(=N\Nc1nc(N2CCCC2)nc(N2CCCC2)n1)/c1ccncc1 | . | . | -4%
COC(=O)c1ccc(C(NC(=O)OCc2ccccc2)/C(C)=C/[C@@H](C)C(=O)N[C@@H](CO)Cc2ccccc2)cc1 (stereo partly specified) | -13% | . | ?
CCOC(=O)CSC1=N/C(=C\c2ccc(OC)c(OC)c2)C(=O)N1C | -3% | 28 | -3%
O=S(=O)(Nc1cccnc1)c1ccc(Cl)c(C(F)(F)F)c1 | -13% | 2 | 3%
